Compound activity (PubChem BioAssay)
KCNQ2 pot: potentiators of rat KCNQ2 potassium channel; O88943; CHO-K1 KCNQ2, FluxOR thallium flux fluorescence; stronger effect = higher value; B-score at 10 µM; hit rate 0.54% among 310,000;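 active = fluorescence ratio B-score at least 3 SD of library B-scores, with initial fluorescence B-score within 3 of them, cut at about 5.3 in these data; same plate scores as AID 2156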;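 also: B-score of peak minus minimum over baseline fluorescence ratio after K+ and Tl+ stimulus; positive B-score means potentiation of KCNQ2 with more thallium influx and brighter signal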
KCNQ2 block: blocks the rat KCNQ2 potassium channel; B-score at 10 µM; AID 2156; O88943; hit rate 1.1% among 310,000; CHO-K1 KCNQ2, FluxOR thallium flux, 20 min; stronger effect = lower value;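 active = fluorescence ratio B-score at most minus 3 library SDs, with starting brightness B-score within 2 library SDs, cut at about -5.5 in these data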
KCNQ2 block conf: rat KCNQ2 channel inhibition, confirmatory screen | hit rate 57% among 1,000 | activity change, negative = inhibition, % at 10 µM | AID 493025 | KCNQ2-expressing cells, thallium flux; stronger effect = lower value | shares compounds with KCNQ2 block
KCNQ1 spec: selectivity of KCNQ2 inhibitors against human KCNQ1; shares compounds with KCNQ2 block; hit rate 15% among 1,000; KCNQ1-expressing cells, FluxOR thallium flux fluorescence; stronger effect = lower value; activity change, negative = inhibition, % at 10 µM; AID 493026;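 active = activity change at least 3 SD of negative controls below their mean in both duplicate wells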;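 also: CHO cells stably transfected with KCNQ1 and depolarized by potassium stimulus; peak minus minimum fluorescence over baseline after thallium addition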
Target sequence (P51787 whole entry, looked up): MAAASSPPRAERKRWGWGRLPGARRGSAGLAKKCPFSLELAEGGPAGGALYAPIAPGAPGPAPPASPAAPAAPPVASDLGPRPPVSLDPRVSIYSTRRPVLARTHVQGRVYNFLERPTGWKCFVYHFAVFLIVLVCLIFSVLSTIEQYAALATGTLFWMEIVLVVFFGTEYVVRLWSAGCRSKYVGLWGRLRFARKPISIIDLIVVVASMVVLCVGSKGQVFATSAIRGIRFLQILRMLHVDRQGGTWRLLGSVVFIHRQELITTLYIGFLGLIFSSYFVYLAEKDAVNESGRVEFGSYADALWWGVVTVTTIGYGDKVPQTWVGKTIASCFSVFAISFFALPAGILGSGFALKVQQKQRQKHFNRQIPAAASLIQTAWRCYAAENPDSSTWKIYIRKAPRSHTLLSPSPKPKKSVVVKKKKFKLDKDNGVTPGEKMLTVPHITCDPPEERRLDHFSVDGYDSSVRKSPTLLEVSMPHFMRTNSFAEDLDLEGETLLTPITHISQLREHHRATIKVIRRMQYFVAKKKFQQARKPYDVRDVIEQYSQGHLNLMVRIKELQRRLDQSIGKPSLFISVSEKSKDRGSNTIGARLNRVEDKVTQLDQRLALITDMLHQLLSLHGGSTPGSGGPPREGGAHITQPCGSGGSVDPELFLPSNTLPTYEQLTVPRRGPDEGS
CHO Tl ctr: counter-screen for KCNQ2 inhibitors: effect in parental CHO cells. shares compounds with KCNQ2 block. thallium flux counter-screen; stronger effect = lower value. activity change, % at 10 µM. hit rate 14% among 1,000. AID 493029
KCNQ2 patch conf: rat KCNQ2 inhibition confirmed by electrophysiology. shares compounds with KCNQ2 block. KCNQ2-expressing cells, automated patch clamp current. calls only at 10 µM. hit rate 49% among 550. AID 588531
Of the large screens only hits and unclear results are named; the others gave an inactive call (follow-up assays come after a bar, where shown). Rows were chosen to be rich in hits. Some 1.6% of all compounds tested hit in one or more screens of this group. Unless noted, no rule for the calls is given here.

Cc1nc(SC(C(=O)c2ccccc2)c2ccccc2)nc2ccccc12 (configuration not stated)	none (no result: KCNQ2 pot)
C/C=C/C(=O)Nc1cccc(C(F)(F)F)c1	none
COCCCNC(=O)CN1C(=O)/C(=C/c2ccccc2C)Sc2ccccc21	none
O=S(=O)(c1ccc(Br)s1)N1CCC(Cc2ccccc2)CC1	KCNQ2 block -9.3 | KCNQ2 block conf inactive | KCNQ1 spec inactive | CHO Tl ctr inactive
Cc1cc(=O)[nH]c(SCC(=O)N2CCCCC2)n1	none (no result: KCNQ2 pot)
CC(=O)Nc1ccc(NC(=O)c2ccco2)cc1	none
C=CCn1c(-c2csc(-c3ccccc3)n2)n[nH]c1=S	none
CCOC(=O)CSc1nc2ccccc2n1CC(=O)N(C(C)C)C(C)C	none (no result: KCNQ2 pot)
COCCOCCOCCC(=O)NC1CC2CCC1(C)C2(C)C (configuration not stated)	none
O=C1OCC(c2ccccc2)=C1c1ccccc1	none
Cc1c(NC(=S)NC(=O)c2sc3ccccc3c2Cl)cccc1C(=O)O	none
CC(C)(C)n1nnnc1C(c1cccc(C#N)c1)N1CCC(Cc2ccccc2)CC1 (configuration not stated)	none
CCn1c(=O)n(CC)c2cc(S(=O)(=O)NCCOc3ccccc3)c(C)cc21	none
Cc1ccc(C2C(C=Nc3c(C)n(C)n(-c4ccccc4)c3=O)=C(c3ccccc3)Oc3ccccc32)cc1 (configuration not stated)	KCNQ2 block -11 | KCNQ2 block conf -24% | KCNQ1 spec inactive | CHO Tl ctr inactive | KCNQ2 patch conf inactive
COc1ccc(NS(=O)(=O)NC(=O)c2c(C)n(C)c3ccccc23)cc1	none (no result: KCNQ2 pot)
CCN(Cc1ccccc1)S(=O)(=O)c1cc(C(=O)NC(C)C2CC3CCC2C3)ccc1OC (configuration not stated)	none (no result: KCNQ2 pot)
Cc1cccc(C)c1OC1(c2ccccc2)OC(=O)c2ccccc21 (configuration not stated)	KCNQ2 block -8.6 | KCNQ2 block conf inactive | KCNQ1 spec inactive | CHO Tl ctr inactive
COc1ccc2cc(CN(Cc3ccco3)Cc3nnnn3C3CCCCC3)c(=O)[nH]c2c1	none
COc1ccc(-c2cc(C(=O)Nc3cccnc3Cl)no2)cc1OC	none
O=C(COC(=O)CCSc1ccc(Cl)cc1)NCc1ccco1	KCNQ2 block -8.05 | KCNQ2 block conf inactive | KCNQ1 spec inactive | CHO Tl ctr inactive
COc1ccccc1NCC(O)Cn1c2ccccc2c2ccccc21 (configuration not stated)	none
c1ccc(CCNc2nc(-c3ccccn3)nc3ccccc23)cc1	KCNQ2 block -8.57 | KCNQ2 block conf -29.0% | KCNQ1 spec inactive | CHO Tl ctr inactive | KCNQ2 patch conf inactive
CC(C)(C)c1cccc(OCCCSc2ncccn2)c1	KCNQ2 block -9.2 | KCNQ2 block conf inactive | KCNQ1 spec inactive | CHO Tl ctr inactive
Cc1ccc(C(=O)c2ccccc2C(=O)Nc2ccccc2)cc1	none
CO/N=C/c1ccc(Sc2ccc(C)cc2)c([N+](=O)[O-])c1	none
O=C(NCc1ccccn1)Nc1ccc(Br)cc1Cl	none (no result: KCNQ2 pot)
COc1ccccc1C(=O)Nc1c(-c2ccccc2)nc2ccccn12	KCNQ2 block -7.32 | KCNQ2 block conf inactive | KCNQ1 spec inactive | CHO Tl ctr inactive
CCOC(=O)c1ccc(NC(=O)CCc2ccc(CC)o2)cc1	none (no result: KCNQ2 pot)
Cc1cccc(-n2cnc3c(sc4nc(N5CCOCC5)c5c(c43)CCCC5)c2=O)c1	none
Cc1cccc(NC(=S)NCC(C)CSc2ccc(Cl)cc2)c1 (configuration not stated)	none
COC(=O)C1=C(C)N(Cc2ccco2)C(=O)N[C@@H]1c1ccccc1	none
COc1ccc(CN(CCC(c2ccccc2)c2ccco2)C(=O)c2ccco2)cc1 (configuration not stated)	KCNQ2 block -6.7 | KCNQ2 block conf -38% | KCNQ1 spec -43% | CHO Tl ctr -36% | KCNQ2 patch conf inactive
Cc1ccc(/C=N/NC(=O)C(C)Oc2cccc3ccccc23)o1 (configuration not stated)	none
Cc1ccc(C(C[N+](=O)[O-])Sc2ccc(N)cc2)cc1 (configuration not stated)	KCNQ2 block -9.4 | KCNQ2 block conf -30% | KCNQ1 spec inactive | CHO Tl ctr inactive | KCNQ2 patch conf inactive
O=C(CSc1n[nH]c(-c2ccncc2)n1)Nc1ccc(Br)cc1	none (no result: KCNQ2 pot)
O=C(CSc1ccc(Cl)cc1)N1CCN(c2c(Cl)cccc2[N+](=O)[O-])CC1	KCNQ2 block -8.2 | KCNQ2 block conf inactive | KCNQ1 spec inactive | CHO Tl ctr inactive
O=C(CCn1c(=O)oc2ccccc21)N(Cc1ccccc1)c1ccccc1	KCNQ2 block -11 | KCNQ2 block conf -32% | KCNQ1 spec inactive | CHO Tl ctr inactive | KCNQ2 patch conf active
O=C(c1ccccc1)c1nc2ccccc2n(CCCn2c(=O)c(C(=O)c3ccccc3)nc3ccccc32)c1=O	KCNQ2 block -9 | KCNQ2 block conf inactive | KCNQ1 spec inactive | CHO Tl ctr inactive
Cc1nn(C)c(C(=O)Sc2cccc(Cl)c2)c1[N+](=O)[O-]	KCNQ2 block -9.67 | KCNQ2 block conf -47.0% | KCNQ1 spec -49.5% | CHO Tl ctr -34.5% | KCNQ2 patch conf inactive
N/C(=N\OC(=O)Cc1ccccc1[N+](=O)[O-])c1ccccn1	none
O=C(CN1CCc2ccccc2C1)Nc1ccc(F)cc1F	none (no result: KCNQ2 pot)
COc1ccc(NC(=S)N(CCCN2CCOCC2)Cc2ccco2)cc1	none (no result: KCNQ2 pot)
Cc1ccccc1NC(=O)CN1CCc2ccccc2C1	none (no result: KCNQ2 pot)
CN(C)c1nc(NCc2ccccc2)nc(SCC(=O)Nc2ccccc2Cl)n1	KCNQ2 block -6.9 | KCNQ2 block conf inactive | KCNQ1 spec inactive | CHO Tl ctr inactive
N#CCCN1CCN(C2=NC(=O)C(=C3CCCCC3)S2)CC1	none
COc1ccccc1OCC(=O)Nc1cc(Cl)ccc1Oc1ccccc1	KCNQ2 block -10 | KCNQ2 block conf -32% | KCNQ1 spec -35% | CHO Tl ctr -30% | KCNQ2 patch conf active
Cn1ncc2c(Nc3ccccc3Cl)nc(Nc3ccccc3Cl)nc21	none (no result: KCNQ2 pot)
Cc1nnc(SCC(=O)Nc2cc(C(F)(F)F)ccc2N2CCOCC2)o1	none
O=[N+]([O-])c1ccc(Oc2ccc(S(=O)(=O)Nc3ccccc3)cc2)cc1	none
Cc1nn(C)cc1CN(C)C(=O)c1cc2nc(-c3ccco3)cc(C(F)(F)F)n2n1	none
COc1ccc(CN(C(=O)c2ccco2)c2ccc(C)c(C)c2)cc1	KCNQ2 block -6.7 | KCNQ2 block conf inactive | KCNQ1 spec inactive | CHO Tl ctr inactive
